Screening data (PubChem BioAssay)
A selection: hits, their analogues and other compounds. The true share with any hit is near 3.9%.
BH1578 lux ind = inducers of Vibrio cholerae quorum light production without autoinducers, primary screen, BH1578 luxS cqsA deficient, single point; V. cholerae BH1578 lux reporter, luminescence, 6 h; activation, % at 18.7 µM; actives 0.16% (n = 350,000); AID 588436, 2011; in the data active = activation mostly above about 9.7%, no sharp cut-off; inconclusive = no clear call, values can overlap the other calls; inactive = mostly below about 3.7%
BoNT A protease = BoNT/A light chain protease inhibitors, primary screen, biochemical, flow cytometry, MLPCN library | Botulinum neurotoxin type A light chain protease (Clostridium botulinum A str. ATCC 3502) | multiplex microsphere protease substrate cleavage | inhibition, % at 10 µM | actives 0.17% (n = 360,000); also: plate controls were buffer without enzyme for full effect and enzyme alone for no effect
BoNT F protease = BoNT/F light chain protease inhibitors, primary screen, biochemical, flow cytometry, MLPCN library. Botulinum neurotoxin type F light chain protease (Clostridium botulinum). Multiplex microsphere protease cleavage assay. inhibition, % at 10 µM. actives 0.22% (n = 360,000); in the data active = inhibition above about 35%, passing the limit was not always enough; inconclusive = no clear call, values can overlap the other calls; also: plate controls were buffer without enzyme for full effect and enzyme alone for no effect
Autofluor counter = flagged as autofluorescent in microsphere protease counterscreen; compound autofluorescence counterscreen, microsphere flow cytometry; active compounds read high; fluorescence intensity (no concentration beside the values); actives 3.1% (n = 360,000); AID 624483; in the data active = fluorescence intensity above about 16000; inconclusive = no clear call, values can overlap the other calls
MazF activator = activators of E. coli MazEF toxin-antitoxin RNase, primary screen, biochemical, fluorescence, uHTS; Endoribonuclease toxin MazF (Escherichia coli (strain K12)), P0AE70; FAM/BHQ RNA-DNA oligo cleavage fluorescence, 5 h; activation, % at 20 µM; actives 0.32% (n = 350,000); in the data active = activation above about 50%
Target sequence (P0AE70 whole entry, looked up): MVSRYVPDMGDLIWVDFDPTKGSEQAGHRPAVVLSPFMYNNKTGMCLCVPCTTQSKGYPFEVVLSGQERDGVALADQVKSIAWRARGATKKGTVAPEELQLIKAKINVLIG
Anthrax LF inh2 = Bacillus anthracis LF protease inhibitors, primary screen, biochemical, multiplex microsphere, MLPCN library; inhibition, % at 10 µM; multiplex microsphere protease cleavage assay; actives 0.12% (n = 360,000); also: plate controls were buffer without enzyme for full effect and enzyme alone for no effect
* hit, by the source's call; i = inactive; ? = inconclusive; . = no result shown. Rule as the data show it, unless noted: active = inhibition above about 30%; inconclusive = no clear call, values can overlap the other calls; inactive = below that.

SMILES	BH1578 lux ind	BoNT A protease	BoNT F protease	Autofluor counter	MazF activator	Anthrax LF inh2
NNc1ccc2c(C(F)(F)F)cc(C(F)(F)F)nc2n1	1.0	-1.0	-5.0	4799	9.8	-7.1
C=C(C)CSc1nnc(-c2ccc(OC)cc2)n1N	-0.2	1.3	0.7	19732*	2.3	0.8
CC(C)(C)NC(=O)CCN(/N=C/c1ccc([N+](=O)[O-])o1)C1=NS(=O)(=O)c2ccccc21	-0.2	1.4	-2.2	2677	-0.6	1.8
Cc1ccc(C(=O)CCC2CCCC2=O)cc1 (stereo not given)	0.6	0.0	2.6	2779	2.9	-1.8
CCCCNC(=S)NCc1ccc2c(c1)cc(C)n2C	-0.3	29.6*	-76.2	3100	14.5	-41.7
COc1ccc(CNc2ncnc(N)n2)cc1	.	-0.1	-5.3	2946	-1.8	0.4
Cc1ccc(C)c(S(=O)(=O)NCc2ccc(C(=O)N3CCN(C)CC3)cc2)c1	i	?	0.0	16472*	0.2	-1.1
Cc1noc(C)c1C(=O)Nc1sc2c(c1C(N)=O)CCCCC2	-0.2	-0.5	-2.5	22480*	-15.0	-1.8
O=C(O)c1cc2c(ncc3c(=O)n(-c4ccccc4)[nH]c32)s1	.	-0.1	-1.3	5713	.	4.6
O=C(CN(Cc1ccc(Br)cc1)S(=O)(=O)c1ccccc1)NCc1ccccn1	0.3	-0.3	-8.4	5995	1.2	-4.8
CC1CN(C(=O)Nc2ccc3c(c2)OCO3)CC(C)O1 (stereo not given)	-0.2	5.9	7.7	20354*	-5.9	1.8
COC(=O)c1ccc(CNC(=O)/C=C/c2cc([N+](=O)[O-])ccc2OC(F)F)cc1	i	2.5	1.3	19547*	17.2	-4.3
Cc1ccc2cc(C(c3nnnn3C3CCCC3)N3CCN(c4ccccc4)CC3)c(=O)[nH]c2c1 (stereo not given)	i	1.1	5.7	9107	8.5	-1.1
CC1CCCC(NC(=O)CSc2nnc(-c3cccnc3)n2N)C1C (stereo not given)	i	0.7	10.0	18627*	3.1	3.0
COc1cc(C2=NOC(C(=O)NCc3ccc(F)cc3)C2)cc(OC)c1OC (stereo not given)	-1.7	-1.5	-6.4	17938*	2.3	0.0
COc1ccc(CN2C(=O)CCC2(C)c2nnnn2-c2ccc3c(c2)OCCO3)cc1OC (stereo not given)	.	0.8	-11.0	6323	.	-3.2
O=C(CSc1nnc(-c2ccccc2)n1Cc1ccccc1)N1CCOCC1	-0.4	0.6	0.3	9234	0.7	-2.0
CC(C)c1nnc(N2C(=O)C(O)=C(C(=O)c3cccs3)C2c2ccccc2)s1 (stereo not given)	.	0.4	10.4	4686	172.0*	3.6
COc1ccc(-c2cc3ccccc3[nH]2)cc1	-0.4	-3.1	-13.6	4508	5.5	-7.2
Brc1ccc(Oc2nnnn2-c2ccccc2)cc1	-0.2	-0.6	9.0	4232	4.8	-0.8
O=P(Nc1c(Cl)cccc1Cl)(c1ccccc1)c1nc2c(s1)CCCC2 (stereo not given)	0.0	-3.1	-2.8	23723*	-4.7	-9.0
COc1ccc(-c2cc(N)n(S(=O)(=O)c3c(F)c(F)c(F)c(F)c3F)n2)cc1OC	-0.1	?	-1.4	16388*	-4.0	0.5
CCCC(=O)N1CCOCC1c1cc(C(=O)NCc2ccccc2)no1 (stereo not given)	0.3	-0.7	3.0	3934	.	-4.7
COc1ccc(-n2nnnc2SCC(=O)Nc2nnn(C)n2)cc1	-0.2	1.9	0.5	22244*	6.8	-2.1
CCCNC(=O)c1ccccc1SCc1c(C)noc1C	1.6	-6.9	-21.0	7902	5.7	-1.3
CC(=O)c1c(C)nn(CC(O)COc2ccc3ccccc3c2)c1C (stereo not given)	-0.7	-0.4	0.6	3930	0.6	-3.9
COCC(=O)NCc1ccc2c(c1)OCO2	-1.4	1.9	3.8	22350*	16.1	1.2
O=C(C1CC1)N1CCC(c2nc(-c3ccc(S(=O)(=O)NCC4CCCO4)cc3)no2)CC1 (stereo not given)	i	7.4	8.8	19413*	-0.1	-11.8
